Assay results from PubChem BioAssay (NCI).
The panel holds about 83,000 compounds, 20% with a hit somewhere; the sample as a whole holds those more often.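 The endpoint reported here, percent growth, reads 100 for growth as untreated, 0 for no net growth and -100 for all cells dead.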 Unmarked numbers belong to inactive results. Calls of active or inactive are those of the source. The calls were made as follows: active = growth percent below 10; inactive = the rest.

Columns and labels:
Assay in all cases: NCI-60 one-dose screen, 48 h (100 = growth as untreated, 0 = no growth, -100 = all killed)
Details in all cases: 10 µM unless noted
SR leukemia = tested on: SR leukemia
RPMI-8226 leukemia = tested on: RPMI-8226 leukemia
OVCAR-8 ovarian = tested on: OVCAR-8 ovarian
OVCAR-5 ovarian = tested on: OVCAR-5 ovarian
OVCAR-4 ovarian = tested on: OVCAR-4 ovarian
SK-OV-3 ovarian = tested on: SK-OV-3 ovarian
IGROV1 ovarian = tested on: IGROV1 ovarian
OVCAR-3 ovarian = tested on: OVCAR-3 ovarian
NCI/ADR-RES ovarian = tested on: NCI/ADR-RES ovarian

## CN1CCN(c2nc(C3=C(c4c[nH]c5ccccc45)C(=O)NC3=O)c3ccccc3n2)CC1
SR leukemia
  growth: 68.7%
RPMI-8226 leukemia
  growth: 97.8%
OVCAR-8 ovarian
  growth: 66.9%
OVCAR-5 ovarian
  growth: 25.1%
OVCAR-4 ovarian
  growth: 71.9%
SK-OV-3 ovarian
  growth: 87.1%
IGROV1 ovarian
  growth: 75.4%
OVCAR-3 ovarian
  growth: 110%
NCI/ADR-RES ovarian
  growth: 85.1%

## Cn1ccnc1C(=O)/C=C/c1ccc(CC(=O)Nc2ccc(C(F)(F)F)cc2)cc1
SR leukemia
  growth: 1.17% (active)
RPMI-8226 leukemia
  growth: 3.07% (active)
OVCAR-8 ovarian
  growth: -25.8% (active)
OVCAR-5 ovarian
  growth: 22.9%
OVCAR-4 ovarian
  growth: 43.1%
SK-OV-3 ovarian
  growth: 53.5%
IGROV1 ovarian
  growth: 9.94% (active)
OVCAR-3 ovarian
  growth: 9.48% (active)
NCI/ADR-RES ovarian
  growth: 6.64% (active)

## CO[C@H]1C[C@@H]2CC[C@@H](C)[C@@](O)(O2)C(=O)C(=O)N2CCCC[C@H]2C(=O)O[C@H]([C@H](C)C[C@@H]2CC[C@@H](OCCO)[C@H](OC)C2)CC(=O)[C@H](C)/C=C(\C)[C@@H](O)[C@H](OC)C(=O)[C@H](C)C[C@H](C)\C=C/C=C/C=C/1C
SR leukemia
  growth: 11.3%
RPMI-8226 leukemia
  growth: 35.6%
OVCAR-8 ovarian
  growth: 40.9%
OVCAR-5 ovarian
  growth: 50.8%
OVCAR-4 ovarian
  growth: 26.8%
SK-OV-3 ovarian
  growth: 35%
IGROV1 ovarian
  growth: 16.3%
OVCAR-3 ovarian
  growth: 63.4%
NCI/ADR-RES ovarian
  growth: 57.7%

## Nc1cc(C(F)(F)F)c(-c2cc(N3CCOCC3)nc(N3CCOCC3)n2)cn1
SR leukemia
  growth: -6.66% (active)
RPMI-8226 leukemia
  growth: -6.64% (active)
OVCAR-8 ovarian
  growth: -24.2% (active)
OVCAR-5 ovarian
  growth: -17.3% (active)
OVCAR-4 ovarian
  growth: -11.9% (active)
SK-OV-3 ovarian
  growth: -54.8% (active)
IGROV1 ovarian
  growth: -44.6% (active)
OVCAR-3 ovarian
  growth: -9.69% (active)
NCI/ADR-RES ovarian
  growth: -20.2% (active)

## COc1cc(NCCCN)c2ncccc2c1
SR leukemia
  growth: 68.5%
RPMI-8226 leukemia
  growth: 38.5%
OVCAR-8 ovarian
  growth: 82.1%
OVCAR-5 ovarian
  growth: 93.2%
OVCAR-4 ovarian
  growth: 84.1%
SK-OV-3 ovarian
  growth: 89.1%
IGROV1 ovarian
  growth: 95.7%
OVCAR-3 ovarian
  growth: 93.3%
NCI/ADR-RES ovarian
  growth: 85.7%

## CC(=O)O[C@]1(C)C[C@H](O)[C@]2(O)C=CO[C@H](O[C@@H]3O[C@H](CO)[C@@H](O)[C@H](O)[C@H]3O)[C@@H]21
SR leukemia
  growth: 92.3%
RPMI-8226 leukemia
  growth: 104%
OVCAR-8 ovarian
  growth: 110%
OVCAR-5 ovarian
  growth: 103%
OVCAR-4 ovarian
  growth: 99.8%
SK-OV-3 ovarian
  growth: 102%
IGROV1 ovarian
  growth: 100%
OVCAR-3 ovarian
  growth: 108%
NCI/ADR-RES ovarian
  growth: 107%

## C[C@@H]1COC(Nc2ccc3ncnc(Nc4ccc(OCc5nccs5)c(Cl)c4)c3c2)=N1
SR leukemia
  growth: 17.6%
RPMI-8226 leukemia
  growth: 18.8%
OVCAR-8 ovarian
  growth: 10.4%
OVCAR-5 ovarian
  growth: 59.6%
OVCAR-4 ovarian
  growth: 25.3%
SK-OV-3 ovarian
  growth: -3.87% (active)
IGROV1 ovarian
  growth: 0.932% (active)
OVCAR-3 ovarian
  growth: 31.7%
NCI/ADR-RES ovarian
  growth: 9.99% (active)

## O=C(Cc1ccc(/C=C/C(=O)c2ncc[nH]2)cc1)Nc1ccc(Br)cc1
SR leukemia
  growth: 5.06% (active)
RPMI-8226 leukemia
  growth: -13.3% (active)
OVCAR-8 ovarian
  growth: 6.77% (active)
OVCAR-5 ovarian
  growth: 18.7%
OVCAR-4 ovarian
  growth: 46.4%
SK-OV-3 ovarian
  growth: 70.2%
IGROV1 ovarian
  growth: 8.48% (active)
OVCAR-3 ovarian
  growth: 9.63% (active)
NCI/ADR-RES ovarian
  growth: 13.4%

## C/C(=C(/c1ccc(Cl)cc1)c1ccc(OCCN2CCCCC2)cc1)c1ccccc1
SR leukemia
  growth: 11.2%
RPMI-8226 leukemia
  growth: 69.6%
OVCAR-8 ovarian
  growth: 78.8%
OVCAR-5 ovarian
  growth: 81.6%
OVCAR-4 ovarian
  growth: 77.1%
SK-OV-3 ovarian
  growth: 86%
IGROV1 ovarian
  growth: 68.5%
OVCAR-3 ovarian
  growth: 98.6%
NCI/ADR-RES ovarian
  growth: 89.8%

## CN(c1ncccc1CNc1nc(Nc2ccc3c(c2)CC(=O)N3)ncc1C(F)(F)F)S(C)(=O)=O
SR leukemia
  growth: -6.03% (active)
RPMI-8226 leukemia
  growth: -7.65% (active)
OVCAR-8 ovarian
  growth: 4.96% (active)
OVCAR-5 ovarian
  growth: 7.36% (active)
OVCAR-4 ovarian
  growth: -7.63% (active)
SK-OV-3 ovarian
  growth: 5.63% (active)
IGROV1 ovarian
  growth: 7.61% (active)
OVCAR-3 ovarian
  growth: 15.1%
NCI/ADR-RES ovarian
  growth: 56.2%

## O=C(O)c1ccc2c(c1)nc(Nc1cccc(Cl)c1)c1ccncc12
SR leukemia
  growth: -11.3% (active)
RPMI-8226 leukemia
  growth: 10.6%
OVCAR-8 ovarian
  growth: 5.65% (active)
OVCAR-5 ovarian
  growth: 10.6%
OVCAR-4 ovarian
  growth: -2.42% (active)
SK-OV-3 ovarian
  growth: -27.1% (active)
IGROV1 ovarian
  growth: -22.2% (active)
OVCAR-3 ovarian
  growth: 2.03% (active)
NCI/ADR-RES ovarian
  growth: 5.81% (active)

## O=C(Nc1nc2cccc(-c3ccc(CN4CCS(=O)(=O)CC4)cc3)n2n1)C1CC1
SR leukemia
  growth: 45.4%
RPMI-8226 leukemia
  growth: 62.5%
OVCAR-8 ovarian
  growth: 58.1%
OVCAR-5 ovarian
  growth: 75.3%
OVCAR-4 ovarian
  growth: 78.4%
SK-OV-3 ovarian
  growth: 58.4%
IGROV1 ovarian
  growth: 65%
OVCAR-3 ovarian
  growth: 57.5%
NCI/ADR-RES ovarian
  growth: 90.3%

## Cc1ncc(-c2ccnc(Nc3ccc(S(C)(=O)=O)cc3)n2)n1C(C)C
SR leukemia
  growth: -18.3% (active)
RPMI-8226 leukemia
  growth: -0.427% (active)
OVCAR-8 ovarian
  growth: 6.22% (active)
OVCAR-5 ovarian
  growth: -0.123% (active)
OVCAR-4 ovarian
  growth: 3.33% (active)
SK-OV-3 ovarian
  growth: 11.6%
IGROV1 ovarian
  growth: -10.8% (active)
OVCAR-3 ovarian
  growth: 8.42% (active)
NCI/ADR-RES ovarian
  growth: 1.79% (active)

## NC1=Nc2cc(OCCCN3Cc4ccccc4C3)c(OCC3CC3)cc2C12CCCC2
SR leukemia
  growth: -5.81% (active)
RPMI-8226 leukemia
  growth: 33.8%
OVCAR-8 ovarian
  growth: 72%
OVCAR-5 ovarian
  growth: 83.5%
OVCAR-4 ovarian
  growth: 61.3%
SK-OV-3 ovarian
  growth: 70.1%
IGROV1 ovarian
  growth: 71.7%
OVCAR-3 ovarian
  growth: 75.7%
NCI/ADR-RES ovarian
  growth: 79%
